# Calls of active or inactive are those of the source.
# Experiments:
# [1] = E. coli DRC41 culture turbidity changes, primary screen, E. coli filamentation inducer project, strain DRC41, OD650, 48 h (AID 1152);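 further: E. coli MC1000 strain DRC41 lacking acrAB efflux pump and sulA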; conditions: E. coli DRC41 (acrAB sulA), higher = more signal, called active from +8 up or from −8 down
# [2] = small-molecule binders of probe aLefty1, primary screen, biochemical, small-molecule microarray, 635/667 nm fluorescence (AID 1153); conditions: higher = more signal;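 further: score merges spot fluorescence with signal-to-noise ratio from the scanned slide images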
# [3] = PSAC antagonists in infected red cells, primary screen, cell-based, P. falciparum Indochina, OD700, 1 h (AID 1154); conditions: P. falciparum Indochina infected RBC osmotic lysis, higher = more signal, called active from +8 up or from −8 down
# [4] = PSAC antagonists in infected red cells, primary screen, cell-based, P. falciparum Indochina, OD700, 2 h (AID 1155);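 further: lysis reports solute entry through the parasite surface anion channel PSAC; channel blockers reduce lysis of infected cells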; conditions: P. falciparum Indochina infected erythrocytes, osmotic lysis OD700; higher = more signal, called active from +8 up or from −8 down
# [5] = osmotic lysis modulators in infected erythrocytes, primary screen, PSAC antagonist project, cell-based, P. falciparum Indochina, OD700, 3 h (AID 1156); conditions: higher = more signal, called active from +8 up or from −8 down
# [6] = PSAC antagonists in infected red cells, primary screen, cell-based, P. falciparum Indochina, OD700, 18 h (AID 1157); conditions: P. falciparum Indochina infected erythrocytes, osmotic lysis OD700, 18 h; higher = more signal, called active from +8 up or from −8 down
# [7] = modulators of S6 phosphorylation in cells, primary screen, cell-based, A549, cytoblot, luminescence, serum-stimulated (AID 1158); conditions: A549 phospho-S6 cytoblot, 5 h, higher = more signal;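 further: serum-stimulated A549 lung adenocarcinoma cells; signal is phosphorylated S6 detected by cytoblot immunostaining with HRP secondary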
# [8] = target: NADPH oxidase 2 (Homo sapiens) (UniProt P04839); assay: NOX2-dependent H2O2 signal modulators, primary screen, NOX inhibitor project, cell-based, HEK293-NOX2, PMA-stimulated, Amplex Red fluorescence (AID 1159); conditions: 45 min, higher = more signal, called active from +8 up or from −8 down; further: test concentration not given here
# NADPH oxidase 2 (Homo sapiens), sequence (P04839 whole entry, looked up): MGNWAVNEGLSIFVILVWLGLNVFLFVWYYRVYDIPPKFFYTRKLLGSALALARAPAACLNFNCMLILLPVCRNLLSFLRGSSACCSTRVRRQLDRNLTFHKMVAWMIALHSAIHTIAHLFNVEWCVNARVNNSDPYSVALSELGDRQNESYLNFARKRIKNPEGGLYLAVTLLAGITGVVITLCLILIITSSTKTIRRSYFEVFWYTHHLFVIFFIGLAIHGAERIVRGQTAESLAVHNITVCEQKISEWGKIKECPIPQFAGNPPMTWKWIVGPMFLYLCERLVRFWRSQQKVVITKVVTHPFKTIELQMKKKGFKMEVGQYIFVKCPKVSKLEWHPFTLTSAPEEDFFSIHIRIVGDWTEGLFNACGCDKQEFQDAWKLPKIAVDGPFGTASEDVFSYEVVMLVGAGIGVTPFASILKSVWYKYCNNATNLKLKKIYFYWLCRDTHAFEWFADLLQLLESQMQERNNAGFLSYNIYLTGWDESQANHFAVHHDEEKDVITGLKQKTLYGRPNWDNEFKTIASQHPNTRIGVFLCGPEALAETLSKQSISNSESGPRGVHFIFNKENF
# [9] = target: NADPH oxidase 4 (Homo sapiens) (UniProt Q9NPH5); assay: NOX4-dependent H2O2 signal modulators, primary screen, NOX inhibitor project, cell-based, HEK293-NOX4, tetracycline-induced, Amplex Red fluorescence (AID 1160); conditions: 45 min, higher = more signal, called active from +8 up or from −8 down
# NADPH oxidase 4 (Homo sapiens), sequence (Q9NPH5 whole entry, looked up): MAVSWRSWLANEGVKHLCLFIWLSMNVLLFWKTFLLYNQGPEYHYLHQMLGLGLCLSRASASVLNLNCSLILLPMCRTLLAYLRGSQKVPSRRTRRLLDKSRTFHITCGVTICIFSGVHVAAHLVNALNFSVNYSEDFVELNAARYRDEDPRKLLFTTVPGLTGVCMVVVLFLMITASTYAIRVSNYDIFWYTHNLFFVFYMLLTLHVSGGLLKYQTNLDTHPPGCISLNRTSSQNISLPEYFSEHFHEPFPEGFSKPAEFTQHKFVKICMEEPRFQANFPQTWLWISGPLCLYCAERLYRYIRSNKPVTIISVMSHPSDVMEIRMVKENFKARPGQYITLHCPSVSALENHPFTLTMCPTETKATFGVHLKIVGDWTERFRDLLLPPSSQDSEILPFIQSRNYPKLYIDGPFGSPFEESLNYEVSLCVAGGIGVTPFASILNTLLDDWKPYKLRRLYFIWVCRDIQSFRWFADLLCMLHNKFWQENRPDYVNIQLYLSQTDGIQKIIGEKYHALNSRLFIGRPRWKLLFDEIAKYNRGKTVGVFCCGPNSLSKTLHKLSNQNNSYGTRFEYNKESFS
# [10] = target: NADPH oxidase 5 (Homo sapiens) (UniProt Q96PH1); assay: NOX5-dependent H2O2 signal modulators, primary screen, NOX inhibitor project, cell-based, HEK293-NOX5, Amplex Red fluorescence (AID 1161); conditions: HEK293-NOX5, ionomycin, 45 min, higher = more signal
# NADPH oxidase 5 (Homo sapiens), sequence (Q96PH1 whole entry, looked up): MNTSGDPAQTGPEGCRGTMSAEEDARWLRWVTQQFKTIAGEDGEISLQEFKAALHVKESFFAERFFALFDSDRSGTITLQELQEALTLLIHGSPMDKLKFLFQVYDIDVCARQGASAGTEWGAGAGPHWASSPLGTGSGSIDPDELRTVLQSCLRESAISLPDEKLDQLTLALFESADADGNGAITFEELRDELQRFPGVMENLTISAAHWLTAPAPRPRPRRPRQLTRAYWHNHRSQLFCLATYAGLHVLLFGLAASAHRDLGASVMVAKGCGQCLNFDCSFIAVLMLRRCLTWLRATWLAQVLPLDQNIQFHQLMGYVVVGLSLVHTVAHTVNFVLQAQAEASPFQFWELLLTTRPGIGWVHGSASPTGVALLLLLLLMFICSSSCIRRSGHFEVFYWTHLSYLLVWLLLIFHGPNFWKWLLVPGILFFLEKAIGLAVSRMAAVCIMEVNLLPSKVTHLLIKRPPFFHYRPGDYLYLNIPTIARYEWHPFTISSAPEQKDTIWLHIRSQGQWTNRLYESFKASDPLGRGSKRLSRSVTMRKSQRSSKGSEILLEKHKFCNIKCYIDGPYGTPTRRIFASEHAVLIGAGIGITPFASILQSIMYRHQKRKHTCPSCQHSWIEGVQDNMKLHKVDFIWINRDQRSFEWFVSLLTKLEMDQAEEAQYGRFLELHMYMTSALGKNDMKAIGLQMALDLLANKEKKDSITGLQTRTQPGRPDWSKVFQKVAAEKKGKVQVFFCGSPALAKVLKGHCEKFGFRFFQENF
SMILES,z-score [1],composite z-score [2],z-score [3],z-score [4],z-score [5],z-score [6],z-score [7],z-score [8],z-score [9],z-score [10]
[N-]=[N+]=NCc1ccccc1[C@@H]1OC(c2ccc(OCCCO)cc2)=N[C@]1(Cc1ccccc1)C(=O)N1CCCCC1,1.22 (inactive),0.33,21.5 (active),4.66 (inactive),1.78 (inactive),1.3 (inactive),-0.205,-0.84 (inactive),0.453 (inactive),-1.26
COC(=O)C[C@@H]1C[C@H](C)[C@]2(O1)C(=O)N(Cc1ccccc1)c1ccc(NC(C)=O)cc12,0.442 (inactive),-0.193,1.66 (inactive),-0.0327 (inactive),0.962 (inactive),0.0822 (inactive),0.525,0.627 (inactive),-1.06 (inactive),2.27
Cc1ccccc1C(O)C1C=CC2C(=O)N(C)C(=O)C2N1N1CCCCC1 (stereo not given),-1.52 (inactive),0.563,0.234 (inactive),0.479 (inactive),0.126 (inactive),1.02 (inactive),-0.467,-0.182 (inactive),0.0457 (inactive),-1.46
COCCOC(=O)N1C(=O)[C@@]2(c3cc(C#CCCO)ccc31)[C@H](C(=O)NC[C@H](O)c1ccccc1)[C@H]1C(=O)O[C@H](c3ccccc3)[C@H](c3ccccc3)N1[C@@H]2c1ccc(O)cc1,1.53 (inactive),0.0509,1.35 (inactive),0.706 (inactive),-0.365 (inactive),0.435 (inactive),0.391,0.745 (inactive),0.698 (inactive),1.21
CC(C)N1CC=CC23O[C@@H]4C=CCOC(=O)[C@@H]4[C@H]2C(=O)N(CCO)[C@@H]3C1=O (stereo not given in full),0.759 (inactive),-0.0559,-0.0173 (inactive),0.257 (inactive),-0.288 (inactive),0.6 (inactive),0.121,0.603 (inactive),0.865 (inactive),0.913
[N-]=[N+]=NCc1ccccc1C[C@]1(C(=O)O)N=C(c2ccc(OCCCO)cc2)O[C@H]1c1ccccc1CN=[N+]=[N-],-0.813 (inactive),0.222,21.5 (active),3.96 (inactive),0.649 (inactive),0.321 (inactive),-0.591,-0.331 (inactive),1.11 (inactive),2.29
CCOC(=O)C1=C[C@@H](C(C)C)N(S(=O)(=O)c2ccc(C)cc2)[C@H]1c1ccc(C(C)C)cc1,-0.39 (inactive),0.262,0.431 (inactive),0.749 (inactive),0.4 (inactive),0.367 (inactive),-0.234,-0.5 (inactive),-0.195 (inactive),-0.151
[N-]=[N+]=NCc1ccccc1[C@@H]1OC(c2ccc(OCCCO)cc2)=N[C@]1(Cc1ccccc1N=[N+]=[N-])C(=O)NCc1ccccc1,-2.95 (inactive),0.639,21.8 (active),4.97 (inactive),3.79 (inactive),1.33 (inactive),-0.33,-0.654 (inactive),0.0734 (inactive),0.235
COC(=O)[C@@]1(Cc2ccc(OC)cc2)[C@H]2c3cc(C(=O)N4CCCC4)n(CCc4c[nH]c5cc(F)ccc45)c3C[C@H]2CN1C(=O)c1ccccc1,-0.429 (inactive),1.27,3.07 (inactive),0.676 (inactive),0.745 (inactive),1.06 (inactive),-0.174,0.438 (inactive),0.0193 (inactive),-0.293
C=CC[C@@]1(C(=O)NCC(O)CO)N=C(c2ccc(OCCCO)cc2)O[C@@H]1c1ccccc1N=[N+]=[N-] (stereo not given in full),1 (inactive),0.18,34.8 (active),27.8 (active),3.23 (inactive),6.75 (inactive),1.58,-2.45 (inactive),0.918 (inactive),-2.74
O=C1O[C@@H](c2ccccc2)[C@@H](c2ccccc2)N2[C@@H](c3ccc(O)cc3)[C@]3(C(=O)Nc4ccc(C#CC5=CCCCC5)cc43)[C@@H](C(=O)O)[C@H]12,4.17 (inactive),0.112,-2.7 (inactive),-2.38 (inactive),-9.62 (active),-3.16 (inactive),3.05,0.896 (inactive),-2.76 (inactive),-1.01
CCCNC(=O)[C@@]1(c2ccc([N+](=O)[O-])cc2)CC(=O)N(CC23CC4CC(CC(C4)C2)C3)[C@@H]1c1ccc(CO)cc1,-0.0948 (inactive),-0.409,5.64 (inactive),0.903 (inactive),2.2 (inactive),0.625 (inactive),-0.154,0.328 (inactive),-1.85 (inactive),-0.569
N#Cc1ccc(NN2C(C(O)c3cccs3)C=CC3C(=O)N(c4ccccc4)C(=O)C32)cc1 (stereo not given),-0.127 (inactive),0.0262,5.65 (inactive),-0.131 (inactive),0.832 (inactive),-0.741 (inactive),0.578,-2.12 (inactive),-5.34 (inactive),-3.05
COc1c(C)cc(-c2cc3c(c(-c4ccc(Oc5ccccc5)cc4)n2)[Si](C(C)C)(C(C)C)OC3)cc1C,-1.42 (inactive),0.13,0.219 (inactive),0.603 (inactive),0.392 (inactive),0.63 (inactive),-0.817,-0.445 (inactive),0.722 (inactive),-0.958
O=C(OCCF)C1=CCC(c2cccc(Cl)c2)O1 (stereo not given),0.562 (inactive),-0.378,16.4 (active),0.0666 (inactive),-0.628 (inactive),-1.21 (inactive),0.543,-0.0482 (inactive),0.842 (inactive),0.382
CC(C)C(=C=CC[C@@H](O)c1ccccc1OCCO)C[C@@H](O)c1ccccn1,-0.258 (inactive),0.0437,6.05 (inactive),1.2 (inactive),0.611 (inactive),0.774 (inactive),-0.632,0.216 (inactive),-0.725 (inactive),-1.6
COCCCNC(=O)[C@@]1(CCC(=O)OC(C)(C)C)N=C(c2ccc(OCCCO)cc2)O[C@H]1c1ccccc1CN=[N+]=[N-],0.369 (inactive),0.428,23.2 (active),4.71 (inactive),1.35 (inactive),0.883 (inactive),0.0769,1.95 (inactive),2.2 (inactive),2.48
COCC(=C=CC[C@H](O)c1ccc(OCCO)cc1)C[C@H](O)c1cc(Cl)cc(Cl)c1O,1.37 (inactive),0.155,10.3 (active),2.44 (inactive),-2.64 (inactive),-0.162 (inactive),0.175,-2.99 (inactive),-1.12 (inactive),-3.26
C=C[C@H](COC(C)=O)N(Cc1ccc(OC(C)=O)c(OC)c1)S(=O)(=O)c1ccc(Br)cc1,1.49 (inactive),0.19,3.23 (inactive),-1.11 (inactive),-0.827 (inactive),-1.15 (inactive),2,-4.68 (inactive),-0.87 (inactive),-1.95
COc1ccc(CCNC(=O)[C@@]2(c3ccc([N+](=O)[O-])cc3)CC(=O)N(CC34CC5CC(CC(C5)C3)C4)[C@@H]2c2ccc(CO)cc2)cc1,0.0305 (inactive),0.155,4.6 (inactive),0.522 (inactive),3.14 (inactive),-0.24 (inactive),2,-0.956 (inactive),-4.54 (inactive),-3.97
CC(C)c1ccc(NN2C(C(O)c3ccc(N(C)C)cc3)C=CC3C(=O)N(c4ccccc4)C(=O)C32)cc1 (stereo not given),-0.448 (inactive),0.544,1.72 (inactive),1.05 (inactive),0.655 (inactive),1.32 (inactive),-0.183,-1.14 (inactive),-0.983 (inactive),-2.39
COCCOC(=O)N1C(=O)[C@@]2(c3cc(C#CCNC(N)=O)ccc31)[C@H](c1ccc(O)cc1)N1[C@H](c3ccccc3)[C@H](c3ccccc3)OC(=O)[C@H]1[C@@H]2C(=O)NC[C@H](O)c1ccccc1,-0.388 (inactive),0.101,1.3 (inactive),1.1 (inactive),0.205 (inactive),0.559 (inactive),0.155,1.01 (inactive),0.326 (inactive),0.253
CC(C)CNC(=O)[C@@H]1c2ccccc2C(=O)N(Cc2cc(C(F)(F)F)cc(C(F)(F)F)c2)[C@H]1c1ccc(CO)cc1,0.808 (inactive),0.197,1.52 (inactive),0.0238 (inactive),0.173 (inactive),0.379 (inactive),0.578,0.753 (inactive),-0.815 (inactive),0.86
CCOC(=O)C[C@H]1[C@H](OC(=O)c2ccc(-c3ccccc3)cc2)[C@@H](NC(=O)c2ccc(-c3ccccc3)cc2)c2cc(OCCCO)ccc2N1C(=O)Cc1ccc(OC)cc1,-0.783 (inactive),-0.0061,11.4 (active),0.618 (inactive),-0.397 (inactive),0.602 (inactive),0.491,-1.3 (inactive),0.622 (inactive),-0.0798
CC(C)Cc1ccc(CN2CC[C@@H](NS(=O)(=O)c3ccccc3)C2)cc1,-19.2 (active),-0.198,2.49 (inactive),0.408 (inactive),0.306 (inactive),0.574 (inactive),0.709,0.312 (inactive),-0.907 (inactive),-3.68
CC(C)C[C@@H]1NC(=O)[C@H]2C[C@@H](C(=O)NCCCCCCNC(=O)CS)[C@@H](c3cccc(OCCO)c3)N2C1=O,1.03 (inactive),-0.0523,3.77 (inactive),0.194 (inactive),2.83 (inactive),-0.042 (inactive),-0.0016,1.14 (inactive),0.665 (inactive),-0.112

# From PubChem BioAssay
